A structure can be active in one record and inactive in another. Activity calls are given as the source filed them. Rule for the calls: active = hit-call score of the fitted dose curve at least 0.9, where 1 is the maximum; inactive = score below 0.9.

What all share (conditions): mRNA level, 48 h; actives raise or lower the signal
Read-out in assay [1]: Alkaline Phosphatase, Placental (ALPP) gene, ALPP (gene 250)
Description: LTEA_HepaRG_ALPP: Life Technologies and Expression Analysis (LTEA) Assay for Alkaline Phosphatase, Placental (ALPP) gene using HepaRG (AID 2283468).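 For AC50: differentiated human HepaRG liver cells in serum-free induction medium.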 Summed up:
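ALPP transcript level, measured by qRT-PCR and normalized to three housekeeping genes (ACTB, GAPDH, POLR2A), after 48 h dosing of differentiated HepaRG in serum-free induction medium. Top concentration 100 uM with half-log dilutions (8 points, 0.5% DMSO, duplicates); bidirectional fitting relative to DMSO.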

Read-out in assay [2]: Bcl-2 (BAD) gene, BAD (gene 572)
Description: LTEA_HepaRG_BAD: Life Technologies and Expression Analysis (LTEA) Assay for Bcl-2 (BAD) gene using HepaRG (AID 2283469). Summed up:
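Read-out: qRT-PCR of BAD mRNA, normalized to three housekeeping genes. Human HepaRG cultures got 48 h chemical exposure in 0.5% DMSO, duplicate eight-point half-log series topping at 100 uM. Gain or loss of signal fitted versus DMSO vehicle.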

Read-out in assay [3]: Bcl-2 (BAX) gene, BAX (gene 581)
Description: LTEA_HepaRG_BAX: Life Technologies and Expression Analysis (LTEA) Assay for Bcl-2 (BAX) gene using HepaRG (AID 2283470). Summed up:
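Cells were thawed, plated for 48 h, moved to serum-free induction medium and dosed for 48 h (highest concentration 100 uM, half-log steps, 0.5% DMSO). Total RNA was then analysed for BAX expression by qRT-PCR.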

Read-out in assay [4]: adenosine kinase (ADK) gene, ADK (gene 132)
Description: LTEA_HepaRG_ADK: Life Technologies and Expression Analysis (LTEA) Assay for adenosine kinase (ADK) gene using HepaRG (AID 2283471). An outline of the steps:
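ADK expression quantified by qRT-PCR, normalised to three housekeeping genes, after 48 h exposure of HepaRG cells to eight concentrations (top 100 uM, half-log steps, duplicate, 0.5% DMSO). Up- or down-regulation fitted relative to vehicle.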

Read-out in assay [5]: Alpha-fetoprotein (AFP) gene, AFP (gene 174)
Description: LTEA_HepaRG_AFP: Life Technologies and Expression Analysis (LTEA) Assay for Alpha-fetoprotein (AFP) gene using HepaRG (AID 2283472). Summed up:
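Chemicals were tested on differentiated HepaRG cells for 48 hours at eight concentrations up to 100 uM, with 0.5% DMSO as vehicle. AFP expression was then quantified by qRT-PCR and analyzed for gain or loss relative to DMSO.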

Read-out in another assay: BCL2L11 (gene 10018)
Description: LTEA_HepaRG_BCL2L11: Life Technologies and Expression Analysis (LTEA) Assay for Bcl-2 (BCL2L11) gene using HepaRG (AID 2283473). An outline of the steps:
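BCL2L11 transcript levels are measured by Fluidigm qRT-PCR, normalized to three housekeeping genes. HepaRG cultures were plated 48 h, then treated 48 h with test chemical (top 100 uM, half-log, 0.5% DMSO vehicle); curves were fitted bidirectionally against DMSO.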

Read-out in assay [6]: Apoptosis regulator Bcl-2 (Homo sapiens) (UniProt P10415)
As to the kind of experiment: LTEA_HepaRG_BCL2: Life Technologies and Expression Analysis (LTEA) Assay for Bcl-2 gene using HepaRG (AID 2283475). Summed up:
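Plated human HepaRG cells are exposed to test chemicals for 48 h across eight concentrations from 100 uM downward in half-log steps (0.5% DMSO). BCL2 expression is then measured by qRT-PCR with housekeeping normalisation and fitted bidirectionally against vehicle.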

Read-out in assay [7]: Bcl-2 (BID) gene, BID (gene 637)
As to the kind of experiment: LTEA_HepaRG_BID: Life Technologies and Expression Analysis (LTEA) Assay for Bcl-2 (BID) gene using HepaRG (AID 2283476). An outline of the steps:
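Cells are plated, cultured 48 h, switched to serum-free induction medium, then dosed 48 h (100 uM top, half-log steps, 0.5% DMSO). RNA is isolated and BID expression read by qRT-PCR.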

Read-out in another assay: Caspase-3 (Homo sapiens) (UniProt P42574)
Description: LTEA_HepaRG_CASP3: Life Technologies and Expression Analysis (LTEA) Assay for cysteine-aspartic acid protease (CASP3) using HepaRG (AID 2283477). Summed up: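 Expression of CASP3 was quantified by TaqMan qRT-PCR against three housekeeping genes (ACTB, GAPDH, POLR2A), bidirectionally versus 0.5% DMSO. HepaRG cultures received compounds in duplicate, top 100 uM with half-log steps, for 48 h in serum-free induction medium.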

Read-out in assay [8]: Cytochrome P450 (CYP24A1), CYP24A1 (gene 1591)
Description: LTEA_HepaRG_CYP24A1: Life Technologies and Expression Analysis (LTEA) Assay for Cytochrome P450 (CYP24A1) using HepaRG (AID 2283478). Summed up: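 mRNA of CYP24A1 quantified by TaqMan qRT-PCR (ACTB/GAPDH/POLR2A normalization) after 48 h chemical exposure of HepaRG cells, top concentration 100 uM, half-log steps, 0.5% DMSO vehicle, duplicates. Curves fitted bidirectionally against DMSO baseline.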

Read-out in assay [9]: Cytochrome P450 (CYP1A2), CYP1A2 (gene 1544)
As to the kind of experiment: LTEA_HepaRG_CYP1A2: Life Technologies and Expression Analysis (LTEA) Assay for Cytochrome P450 (CYP1A2) using HepaRG (AID 2283479). Summed up:
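CYP1A2 transcript measured by TaqMan qRT-PCR against three housekeeping genes after 48-hour chemical exposure of HepaRG cells. Eight-point half-log series topping at 100 uM in 0.5% DMSO, duplicates; gain or loss fitted relative to vehicle.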

Read-out in assay [10]: cysteine-aspartic acid protease (CASP8), CASP8 (gene 841)
Description: LTEA_HepaRG_CASP8: Life Technologies and Expression Analysis (LTEA) Assay for cysteine-aspartic acid protease (CASP8) using HepaRG (AID 2283480). An outline of the steps:
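CASP8 transcript measured by TaqMan qRT-PCR with ACTB/GAPDH/POLR2A normalization, after 48 h chemical exposure of HepaRG cells in serum-free induction medium. Eight concentrations, top 100 uM, half-log steps, 0.5% DMSO vehicle; fits in both directions versus DMSO.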

Read-out in assay [11]: Cytochrome P450 (CYP2B6), CYP2B6 (gene 1555)
Description: LTEA_HepaRG_CYP2B6: Life Technologies and Expression Analysis (LTEA) Assay for Cytochrome P450 (CYP2B6) using HepaRG (AID 2283481). Summed up: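 CYP2B6 transcript level quantified by qRT-PCR against three housekeeping genes, fitted bidirectionally relative to DMSO. HepaRG cultures received chemicals for 48 h, 8-point half-log series from 100 uM in 0.5% DMSO, duplicate wells, serum-free induction medium.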

Read-out in assay [12]: Cytochrome P450 2C19 (Homo sapiens) (UniProt P33261)
Description: LTEA_HepaRG_CYP2C19: Life Technologies and Expression Analysis (LTEA) Assay for CYP2C19 using HepaRG (AID 2283482). Summed up: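 CYP2C19 transcript levels by qRT-PCR, normalized to three housekeeping genes, in HepaRG cells after 48 h chemical exposure. Eight-point half-log series topping at 100 uM, 0.5% DMSO vehicle. Increases and decreases both fitted against DMSO.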

Read-out in another assay: CYP2C8 (gene 1558)
Description: LTEA_HepaRG_CYP2C8: Life Technologies and Expression Analysis (LTEA) Assay for CYP2C8 using HepaRG (AID 2283483). Summed up:
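CYP2C8 expression measured by TaqMan qRT-PCR and normalized to three housekeeping genes. HepaRG cultures were treated for 48 h with an eight-point half-log series topping at 100 uM, vehicle 0.5% DMSO, duplicates; fitted both directions against DMSO.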

Read-out in another assay: CYP2C9 (gene 1559)
As to the kind of experiment: LTEA_HepaRG_CYP2C9: Life Technologies and Expression Analysis (LTEA) Assay for CYP2C9 using HepaRG (AID 2283484). Summed up: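 CYP2C9 transcript level, quantified by TaqMan qRT-PCR against three housekeeping genes, was fitted bidirectionally relative to 0.5% DMSO. HepaRG cultures were treated 48 h, in duplicate, at eight half-log concentrations topping at 100 uM.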

Read-out in another assay: CYP2E1 (gene 1571)
As to the kind of experiment: LTEA_HepaRG_CYP2E1: Life Technologies and Expression Analysis (LTEA) Assay for CYP2E1 using HepaRG (AID 2283485). An outline of the steps: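 Readout is qRT-PCR of CYP2E1 mRNA, normalized to three housekeeping genes and fitted bidirectionally against 0.5% DMSO. HepaRG cells were dosed 48 h at eight concentrations, highest 100 uM with half-log dilutions.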

Read-out in a further assay: CYP4A11 (gene 1579)
Description: LTEA_HepaRG_CYP4A11: Life Technologies and Expression Analysis (LTEA) Assay for CYP4A11 using HepaRG (AID 2283486). Summed up: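 Readout is CYP4A11 transcript level by qRT-PCR, normalized to three housekeeping genes and fitted bidirectionally against 0.5% DMSO. Human HepaRG cells were treated 48 h, in duplicate, with an 8-point half-log series topping at 100 uM.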

Read-out in assay [13]: Cytochrome P450 3A4 (Homo sapiens) (UniProt P08684)
Description: LTEA_HepaRG_CYP3A4: Life Technologies and Expression Analysis (LTEA) Assay for CYP3A4 using HepaRG (AID 2283487). An outline of the steps:
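Differentiated HepaRG cells, plated 48 h, then dosed 48 h in serum-free induction medium with 0.5% DMSO, 8 half-log concentrations up to 100 uM, duplicate. CYP3A4 mRNA by qRT-PCR, normalized to ACTB/GAPDH/POLR2A; bidirectional fit versus DMSO.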

Chain of Cytochrome P450 2C19 (Homo sapiens) (P33261 whole entry, looked up): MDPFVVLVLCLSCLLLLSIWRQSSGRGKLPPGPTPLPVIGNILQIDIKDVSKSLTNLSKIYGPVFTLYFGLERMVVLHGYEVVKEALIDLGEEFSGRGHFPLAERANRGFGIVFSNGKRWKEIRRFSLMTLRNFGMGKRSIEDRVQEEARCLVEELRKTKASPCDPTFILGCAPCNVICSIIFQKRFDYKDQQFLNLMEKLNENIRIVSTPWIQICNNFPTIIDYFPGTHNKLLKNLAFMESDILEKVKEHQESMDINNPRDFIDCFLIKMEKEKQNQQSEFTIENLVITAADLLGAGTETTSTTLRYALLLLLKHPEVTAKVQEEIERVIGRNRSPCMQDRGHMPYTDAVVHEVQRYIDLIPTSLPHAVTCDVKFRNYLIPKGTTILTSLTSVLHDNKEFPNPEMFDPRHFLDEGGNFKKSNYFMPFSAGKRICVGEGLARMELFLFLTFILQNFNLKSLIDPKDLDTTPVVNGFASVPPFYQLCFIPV
Chain of Caspase-3 (Homo sapiens) (P42574 whole entry, looked up): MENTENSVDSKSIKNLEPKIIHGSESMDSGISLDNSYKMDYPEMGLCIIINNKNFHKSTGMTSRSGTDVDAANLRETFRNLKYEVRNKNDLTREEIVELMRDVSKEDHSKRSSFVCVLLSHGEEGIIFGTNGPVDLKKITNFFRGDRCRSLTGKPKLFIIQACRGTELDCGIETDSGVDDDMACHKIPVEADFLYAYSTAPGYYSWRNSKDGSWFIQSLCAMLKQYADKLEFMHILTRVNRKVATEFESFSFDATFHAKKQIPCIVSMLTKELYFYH
Chain of Cytochrome P450 3A4 (Homo sapiens) (P08684 whole entry, looked up): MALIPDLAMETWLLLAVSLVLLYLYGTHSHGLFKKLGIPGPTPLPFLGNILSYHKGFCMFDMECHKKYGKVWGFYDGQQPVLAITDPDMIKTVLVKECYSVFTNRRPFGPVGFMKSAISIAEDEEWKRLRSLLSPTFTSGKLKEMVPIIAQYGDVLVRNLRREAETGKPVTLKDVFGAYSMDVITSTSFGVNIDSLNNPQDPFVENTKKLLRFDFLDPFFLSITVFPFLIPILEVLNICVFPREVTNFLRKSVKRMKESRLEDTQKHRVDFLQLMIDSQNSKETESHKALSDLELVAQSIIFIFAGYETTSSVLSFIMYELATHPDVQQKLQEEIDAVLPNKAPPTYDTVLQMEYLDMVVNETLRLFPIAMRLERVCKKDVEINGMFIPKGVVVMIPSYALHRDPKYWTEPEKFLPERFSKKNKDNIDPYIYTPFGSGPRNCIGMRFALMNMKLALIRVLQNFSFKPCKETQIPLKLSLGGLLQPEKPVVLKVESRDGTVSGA
Chain of Apoptosis regulator Bcl-2 (Homo sapiens) (P10415 whole entry, looked up): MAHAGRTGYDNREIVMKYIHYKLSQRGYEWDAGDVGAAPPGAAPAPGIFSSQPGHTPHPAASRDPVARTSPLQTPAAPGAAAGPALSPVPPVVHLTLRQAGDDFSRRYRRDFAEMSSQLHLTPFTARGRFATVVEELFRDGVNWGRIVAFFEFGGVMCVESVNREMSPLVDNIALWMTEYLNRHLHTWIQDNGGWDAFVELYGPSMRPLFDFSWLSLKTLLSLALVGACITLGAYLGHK

As for `O=C(O)c1nc(Cl)ccc1Cl`, the AC50 in assay [1] was 27.3 µM (active); in assay [9] it was 50 µM (active); in the assay with CYP2E1 (gene 1571), 17.6 µM (active). The compound was classed as inactive (in assay [1]; in [2]; in assay [3]; in assay [4]; in [5]; with BCL2L11 (gene 10018)). The outcome (in [6]; in assay [7]; with Caspase-3 (Homo sapiens); in assay [8]; in [9]; in assay [10]) was inactive. For the same compound, the result (in [11]; in assay [12]; with CYP2C8 (gene 1558); with CYP2C9 (gene 1559); with CYP2E1 (gene 1571); with CYP4A11 (gene 1579)) was inactive. Besides, the call in [13] was inactive.
For `CC(C)(C)c1ccc(CSc2cnn(C(C)(C)C)c(=O)c2Cl)cc1`, the concentration at half-maximal activity (AC50) is 1.08 µM (active) in [1]; 6.27 µM (active) in assay [3]; 2.47 µM (active) in assay [5]; 1.93 µM (active) in the assay with BCL2L11 (gene 10018); 2.89 µM (active) in [6]; 2.36 µM (active) in [9]. In addition, the concentration at half-maximal activity (AC50) in [10] was 12.8 µM (active); in assay [11], 1.54 µM (active); in [12] it was 28 µM (active); with CYP2C8 (gene 1558), 22.5 µM (active); with CYP2C9 (gene 1559), 13.4 µM (active); with CYP2E1 (gene 1571), 1.48 µM (active). The concentration at half-maximal activity (AC50) is 1.75 µM (active) with CYP4A11 (gene 1579) and 1.56 µM (active) in [13]. The result (in assay [2]; in [4]; in [7]; in the assay with Caspase-3 (Homo sapiens); in assay [8]) was inactive.
For the compound `CCCCOC(=O)c1ccccc1C(=O)OCCCC`, the compound was classed as inactive (in assay [1]; in assay [2]; in assay [3]; in assay [4]; in assay [5]; with BCL2L11 (gene 10018)). Moreover, the outcome (in assay [6]; in assay [7]; with Caspase-3 (Homo sapiens); in assay [8]; in [9]; in assay [10]) was inactive. The compound was called inactive (in assay [11]; in assay [12]; with CYP2C8 (gene 1558); with CYP2C9 (gene 1559); with CYP2E1 (gene 1571); with CYP4A11 (gene 1579)). In addition, the call in assay [13] was inactive.
Turning to `C=CC1(C)OC(=O)N(c2cc(Cl)cc(Cl)c2)C1=O` (stereo not drawn), the call (in [1]; in assay [2]; in assay [3]; in assay [4]; in [5]; with BCL2L11 (gene 10018)) was inactive. Besides, the result (in assay [6]; in [7]; with Caspase-3 (Homo sapiens); in [8]; in assay [10]; in the assay with CYP2C9 (gene 1559)) was inactive. Also, the outcome with CYP4A11 (gene 1579) was inactive. In addition, the half-maximal activity concentration (AC50) is 18.8 µM (active) in assay [9]; 7.99 µM (active) in assay [11]; 18.4 µM (active) in assay [12]; 16.7 µM (active) with CYP2C8 (gene 1558); 40.1 µM (active) with CYP2E1 (gene 1571); 13.6 µM (active) in [13].
In the case of `Cc1cc(Cl)ccc1OCC(=O)O`, the call (in assay [1]; in assay [2]; in assay [3]; in assay [4]; in assay [5]; with BCL2L11 (gene 10018)) was inactive. Also, the compound was classed as inactive (in [6]; in assay [7]; with Caspase-3 (Homo sapiens); in assay [8]; in assay [10]; in the assay with CYP2C9 (gene 1559)). In addition, the result in assay [13] was inactive. For the same compound, the AC50 in [9] was 50 µM (active); in assay [11] it was 25.5 µM (active); in assay [12], 24.3 µM (active); with CYP2C8 (gene 1558), 19.9 µM (active); with CYP2E1 (gene 1571) it was 30.9 µM (active); with CYP4A11 (gene 1579), 12 µM (active).

One may read the AC50 as the concentration at which the activity in the assay is half-maximal.
